Screening results as filed in PubChem.
An excerpt weighted towards active compounds, which were near 21% of everything screened.
Shiga toxin inh: blocks Shiga toxin action in Vero cells; Vero cells, Shiga toxin protein synthesis inhibition reporter; inhibition, % at 38.7 µM; actives 9.2% (n = 290,000); in the data active means inhibition mostly above about 28%, no sharp cut-off; inactive means mostly below about 43%; further: 0% is about no effect
Pf growth 48h: inhibits P. falciparum growth in the first generation, 48 h; P. falciparum luciferase growth in erythrocytes, 48 h; Potency, µM (series often up to 28.7 µM), without a hit: top-dose activity change, negative = inhibition, usual class: inhibitors; actives 5.9% (n = 310,000); AID 504832; further: potency means the concentration at half of the fitted maximal effect; on the % scale 0 is the no-effect control and ±100 the full control effect
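Firefly luciferase activity from engineered P. falciparum reports growth; inhibitors lower the luminescent signal. Cultures contained 2% hematocrit erythrocytes at 0.1% final parasitemia.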
HCMV inh: inhibitors of human cytomegalovirus; HFF cells, HCMV-luciferase reporter, 72 h; hits give low values; activity change, negative = inhibition, % at 57.5 µM; actives 4.5% (n = 410,000); in the data active means activity change below about -60%; inconclusive means no clear call, values can overlap the other calls; inactive means above about -39%; further: on the % scale 0 is the no-effect control and ±100 the full control effect
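Two-dose cell screen: HFF monolayers treated with compounds and infected with luciferase-expressing HCMV at 1 PFU/cell, 72 h at 37C, then lysed for luciferase measurement.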
Pf growth 96h: P. falciparum growth inhibition at 96 hours. P. falciparum luciferase reporter growth, 96 h. Potency, µM (doses to about 28.7 µM), for inactives: at the top dose activity change, negative = inhibition, most hits filed as inhibitors. actives 6.9% (n = 320,000). AID 504834; further: potency means the concentration at half of the fitted maximal effect; on the % scale 0 is the no-effect control and ±100 the full control effect
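Erythrocytes infected with luciferase-expressing P. falciparum were dispensed at 2% hematocrit and 0.05% parasitemia (final), then incubated with compounds 96 hours at 37 C in 5% CO2. Luminescence after detection reagent addition reported growth.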
CHX counter: affects cycloheximide protein synthesis inhibition readout, counter-screen; cell reporter, cycloheximide protein synthesis inhibition counterscreen; max response, %; actives 12% (n = 300,000); AID 2314; in the data active means max response mostly above about 13%, no sharp cut-off; inactive means mostly below about 14%; further: read at 38.3 µM for the half of the compounds with a filed dose; 0% is about no effect
HCV inhibitor: blocks hepatitis C virus; Huh7.5.1 HCVcc-Cre infection, luciferase reporter, 44 h; Potency, µM (top dose mostly 41.8 µM), for the others: top-dose activity change, negative = inhibition, hits mostly inhibitors; actives 3.4% (n = 340,000); further: potency means the concentration at half of the fitted maximal effect; on the % scale 0 is the no-effect control and ±100 the full control effect
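A cell-based infection assay in which seeded cells (1,000 per well) receive test compound after 4 h, are inoculated with HCVcc-Cre at approximately 0.5 moi, and are incubated 44 h before luminescence detection.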
* hit, by the source's call; i = inactive; ? = inconclusive; · = no result shown; [ ] = remark or other dose. Unless noted, the call rests on the fitted dose curve; in most records, active means well fitted inhibition curve with a large enough effect; inconclusive means small, poorly fitted or top-dose-only effect, or another doubt; inactive means no such curve, though single readings can be large or run the other way.

SMILES | Shiga toxin inh | Pf growth 48h | HCMV inh | Pf growth 96h | CHX counter | HCV inhibitor
COc1ccc(C(=O)NCC(c2ccc3c(c2)OCO3)N2CCN(c3ccc(OC)cc3)CC2)cc1 (configuration not stated) | · | ? | -28.0 | 2.62µM* | · | ?
O=C(Nc1ccccc1)c1ccc2c(O)c(S(=O)(=O)c3ccc(Cl)cc3)c(=O)[nH]c2c1 | · | · | 9.5 | · | · | ·
Cc1ccc(C)c(NC(=O)Cn2c(=O)n(Cc3nc(C)no3)c(=O)c3cc4c(cc32)OCO4)c1 | · | · | 6.7 | · | · | ·
Cc1ccc(-c2nnn(CCC(=O)N3CCCCC3C)n2)cc1 (configuration not stated) | 72.5* | 49.5% | 70.7 | ? | 17.4* | 8.8%
CC(=O)Nc1ccc(S(=O)(=O)N2CCCC(C(=O)N3CCN(c4ccccc4)CC3)C2)cc1 (configuration not stated) | 7.1 | ? | -30.9 | 90.2% | -1.5 | ·
COc1cccc(N/C(SC)=C(/C#N)C(=O)NCc2cccs2)c1 | -0.4 | 8.5% | 2.5 | 16.4% | 9.6 | 2.0%
O=C(Nc1ccc(F)cc1)Nc1cc(OCC(F)(F)F)cc(OCC(F)(F)F)c1 | -5.9 | ? | -101.3* | ? | 7.3 | ?
CCOC(=O)N1CCN(C(=O)C(=O)Nc2ccc3nc4n(c(=O)c3c2)CCCCC4)CC1 | 24.7 | · | 8.9 | -32.3% | -5.4 | ?
Cc1ccc(C23CC4CC(CC(NC(=O)NN)(C4)C2)C3)cc1 | -5.6 | ? | 0.0 | -13.4% | 5.3 | 10.0%
CCc1ccc(C(=O)c2cn(CC(=O)Nc3ccc(F)cc3)c3ccc(OC)cc3c2=O)cc1 | · | · | -70.5* | · | · | ·
O=C(/C=C/c1cccc2ccccc12)N1CCOCC1 | 85.6* | 81.8% | 73.1 | 106.9% | 32.3* | -4.9%
Cc1ccc(-n2c(C)cc(/C=N/NC(=O)CC3(C)OCCO3)c2C)cc1 | 34.2 | 13.1µM* | ? | ? | 16.2 | -1.6%
CN(C)c1ccc(C(=O)Nc2nc3c(s2)CCCC3)cc1 | 21.0* | -38.9% | -66.6* | -93.2% | 44.8* | 11.2µM*
COc1ccc(-n2nc3ccc(NC(=O)c4ccc(-c5cc(Cl)ccc5Cl)o4)cc3n2)cc1 | · | · | 13.0 | · | · | ·
CC1CCN(C(=O)c2cc(-c3ccc(Br)cc3)on2)CC1 | · | · | 69.8 | · | · | ·
CN(c1ccccc1)P(=O)(N(C)c1ccccc1)N(C)c1ccccc1 | 4.6 | ? | -86.4* | ? | -4.2 | -12.6%
NC(=O)Cc1ccc(C(=O)c2ccc(Cl)cc2)s1 | 57.1* | 57.8% | -30.1 | 0.0% | 46.5 | -0.7%
O=C1NC[C@H](CCCCN2C[C@H](Cc3ccc(O)cc3)N(CC3CCCCC3)C(=O)C2=O)N(Cc2ccccc2)C1=O | · | · | -74.8* | · | · | ·
CCCOc1cccc(CN2CCCCC2c2cccnc2)c1 (configuration not stated) | -20.5 | · | -37.2 | 1.6% | -5.9 | -8.2%
O=C(COc1cccnc1[N+](=O)[O-])NCCc1ccccc1 | 16.3 | 7.0% | 23.0 | 26.1% | 14.1* | -1.7%
c1ccc(Nc2nc3ccccc3o2)cc1 | 119.3* | · | 93.9 | 314.7% | 33.2* | ·
Cc1c2cnn(CC(=O)N3CCC4(CC3)OCCO4)c(=O)c2c(C)n1Cc1ccccc1F | -5.3 | 2.8% | -12.5 | 0.0104µM* | -3.0 | -16.8%
CN(C)c1ccc(/C=N/NC(=O)c2ccccc2Cl)cc1 | 9.7 | 87.3% | -29.6 | -3.9% | 34.9* | ?
CCCc1cc(C(=O)N/N=C/c2ccc(CC)s2)c2ccccc2n1 | -3.7 | ? | 5.1 | ? | -3.7 | ?
COc1ccc(/C=N\NC(=O)c2ccc(F)cc2)cc1COc1cc(F)ccc1[N+](=O)[O-] | -0.5 | -5.4% | 19.5 | 13.7% | 8.5 | 10µM*
SMILES | Shiga toxin inh | Pf growth 48h | HCMV inh | Pf growth 96h | CHX counter | HCV inhibitor
Cn1cccc1C(=O)OCc1csc(-c2ccccc2)n1 | 77.1* | 164.2% | 261.0 | i | 22.3* | -21.6%
CC1CCc2nc(NC(=O)CN3CCN(Cc4ccc5c(c4)OCO5)CC3)sc2C1 (configuration not stated) | 14.0 | ? | -62.9* | ? | 5.1 | 31.6µM*
CC1CC(C)CN(CCCNC(=O)CCNC(=O)Cn2cnc3ccccc3c2=O)C1 (configuration not stated) | 8.6 | 12.7% | -10.6 | -4.9% | -1.5 | 3.2%
O=C(Nc1ccc(N2CCOCC2)cc1)C1CCN(S(=O)(=O)c2ccccc2F)CC1 | 15.1 | -15.2% | -5.4 | -1.1% | -0.6 | -5.3%
CCc1ccccc1NC(=O)CC1NCCNC1=O (configuration not stated) | · | · | 3.2 | · | · | ·
COc1cccc(C(C)N(C)Cc2nc(COc3ccccc3)no2)c1 (configuration not stated) | 24.5 | 0.6% | 17.0 | 7.5% | -3.5 | -2.5%
